Our source for the fold change and outcome values is PubChem BioAssay AID1259240 (Keith Lab, Institute of Cancer Science, University of …, 2017).

Unmarked numbers belong to inactive results. Calls of active or inactive are those of the source. Rule as the data show it: active = fold change mostly below about -2 (no sharp cut-off); inactive = mostly above about -1.8.

The nature of the experiment: modulation of TERT promoter-driven luciferase – cell-based, luciferase reporter, human, primary screen (AID 1259240). The following applies: A2780 TERT promoter luciferase reporter, 16 h; at 20 µM, fold versus average of vehicle-only wells.
With `Cc1noc(C(=O)Nc2cccc(Cl)c2)c1Cl`, the fold change is 1.73.

Turning to `CC(C)Oc1cc(O)c2c(=O)c(-c3ccc(O)cc3)coc2c1`, the fold change is -6.88 (active).

Turning to `COc1cccc(/C=c2\sc3nc(=O)c(Cc4ccc(Cl)cc4)nn3c2=O)c1OC`, the fold change is -1.08. Same read-out and setting: the figure for `Cc1ccc(NC(=O)Nc2ccc3c(c2)N(C)C(=O)CS3)c(C)c1` is -1.06; for `O=C(CCN1C(=O)c2ccccc2S1(=O)=O)Nc1cccc(Br)c1` it is 1.01. Consider `CCOC(=O)N1CCN(c2c(NCC3CCCO3)c(=O)c2=O)CC1` (stereo not given), for which the fold change was 1.16. In the case of `COc1cc(-c2nc3s/c(=C\c4ccccc4Br)c(=O)n3n2)cc(OC)c1OC`, the fold change was 1.02. On the same count and under the same terms, then `COc1cc(OC)c(NC(=O)Nc2cc3sccc3n2C)cc1Cl`, with 1.13; and `Cc1nc2cc(-c3ccccc3)nn2c(C)c1CCC(=O)NC(C)CCc1ccco1` (stereo not given), with -2.05 (active); and `O=C(CSc1nc(-c2ccco2)cc(C(F)(F)F)n1)NCc1cccnc1`, with -1.4. On the same count and under the same terms, the figure for `COc1ccc(-c2nc3s/c(=C\c4ccccc4)c(=O)n3n2)cc1OC` is 1.68.

As to `Cc1cc(=O)[nH]c(SCC(=O)c2c[nH]c3ccccc23)n1`, the result was inactive. As for `CN1CCc2nc3sc(C(=O)Nc4ccc(F)cc4)c(N)c3cc2C1`, the fold change is -1.42. Same read-out and setting: then `CCN1C(=O)/C(=c2\sc3nc(-c4cccc(C)c4)nn3c2=O)c2cc(Br)ccc21`, with -1.02; and `Cc1cc(C(=O)N2CCC(C)CC2)on1`, with 1.62.

Take `O=C(NC1CCCCC1)C1CCCN(S(=O)(=O)c2cnc[nH]2)C1` (stereo not given): the fold change was -1.72.

For `Fc1ccc(-c2ncc3ccccn23)cc1`, the fold change is 1.16. `CCOC(=O)C1CCCN(c2c(N3CCN(c4ccc(F)cc4)CC3)c(=O)c2=O)C1` (stereo not given): the fold change is -1.2. The same measure, in the same setting: then `CCc1cccc(Nc2nc3ccccc3n3nnnc23)c1`, with -12.7 (active); and `Cn1c2ccccc2c2cnn(CC(=O)NCCc3c[nH]c4ccccc34)c(=O)c21`, with 1.23; and `c1ccc2c(NCCCN3CCOCC3)c3c(nc2c1)CCCC3`, with -1.45. Same read-out and setting: then `COc1ccccc1-c1nc2s/c(=C3\C(=O)N(CC(=O)O)c4ccccc43)c(=O)n2n1`, with 1.16; and `Cc1cccc(CCn2c(=O)c3ccccc3n(Cc3cc(=O)n4ccccc4n3)c2=O)c1`, with -1.38; and `Cc1cc(C)c2sc(-c3ccccc3)cc(=O)c2c1`, with -37 (active). Still for that read-out and setting: then `CCC(C)NC(=O)Cn1ncc2c3ccccc3n(C)c2c1=O` (stereo not given), with -1.04; and `O=C(Cc1ccc(NC2=NC3CS(=O)(=O)CC3S2)cc1)N1CCN(c2ncccn2)CC1` (stereo not given), with 1.14; and `Cc1noc(C(=O)Nc2sc3c(c2C#N)CCC3)c1Cl`, with 1.31. On to `CN(C)CCN1C(=O)C(=O)/C(=C(\O)c2ccc(F)cc2)C12C(=O)N(C)c1ccccc12` (stereo not given), for which the fold change is -1.34. Same read-out and setting: then `CCCSc1nnc2c3ccccc3n(CC)c2n1`, with -1.73; and `Fc1ccc(CNc2nnc(Cc3ccncc3)c3ccccc23)cc1`, with -1.53. The same measure, in the same setting: the figure for `CCOC(=O)c1oc2ccc(S(=O)(=O)n3nc(-c4ccc(OC)cc4OC)cc3N)cc2c1C` is -1.57; for `CCNc1nc(C(=O)O)nc(N2CCOCC2)n1` it is -1.25. For the molecule `Cc1nnc(SCc2nc(-c3ccc(Cl)cc3)no2)n1-c1ccccc1`, the fold change was -1.9. As to `CC(=O)N1CSCC1C(=O)N1CCN(c2ccc(N3CCOCC3)nn2)CC1` (stereo not given), the fold change is -1.03. On the same count and under the same terms, then `O=c1/c(=C/c2ccco2)sc2nc(-c3ccccc3Br)nn12`, with 1.48; and `Cc1cc(C(=O)N2CCN(Cc3ccc4c(c3)OCO4)CC2)on1`, with 1.36; and `CN(Cc1ccccc1)C(=O)C1CCCN(S(=O)(=O)c2ccc3c(c2)oc(=O)n3C)C1` (stereo not given), with -1.14. The same measure, in the same setting: the figure for `Cc1csc(NC(=O)C2CCCN2S(=O)(=O)c2cccc3cccnc23)n1` (stereo not given) is -1.27; for `COc1ccc(-c2nc(CSc3nc4ccncc4[nH]3)c(C)o2)cc1` it is -1.53; for `CCCNc1c(NC2CCN(C(=O)OCC)CC2)c(=O)c1=O` it is -1.23.
